Assay results reported in PubChem BioAssay (Tox21).
Values joined by “and” are separate entries in the source; they are usually repeats but may differ in a detail not shown here. Identical values can stand only once. Inconclusive results are not listed. The source holds several records for some structures; these can differ, active in one and inactive in another. Active and inactive are the calls of the source. Unless noted, calls come from the whole dose curve; as a rule, active = well fitted curve in the direction sought with a large enough effect in the repeat runs; inconclusive = weak or mixed curves; inactive = no such curve, though single readings can be large; an effect the other way counts as inactive or inconclusive.

Assays:
[1] = qHTS assay to identify small molecule antagonists of the estrogen receptor alpha (ER-alpha) signaling pathway using the BG1 cell line in the presence of 0.1 nM 17-beta-estradiol - cell viability counter screen (AID 1259241); note: nearly all actives have a fitted effect of over 40% in size
Outline: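 Estradiol-stimulated (0.1 nM) VM7Luc4E2 cells exposed to compounds 22 hr; viability measured by fluorescence of cleaved CellTiter-Fluor substrate after 30 min.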

[2] = qHTS assay to identify small molecule antagonists of the androgen receptor (AR) signaling pathway using the MDA cell line in the presence of 0.5 nM R1881 - cell viability counter screen (AID 1259242); note: nearly all actives have a fitted effect of over 45% in size; note: potency is the fitted concentration of half-maximal effect
Outline: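 Concentration-response screen of compounds for toxicity in MDA-kb2 reporter cells: 16 hr at 37C with 0.5 nM R1881, endpoint live-cell protease fluorescence measured in the reporter wells.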

[3] = molecular target: Estrogen receptor (Homo sapiens) (UniProt P03372); experiment: qHTS assay to identify small molecule antagonists of the estrogen receptor alpha (ER-alpha) signaling pathway using the BG1 cell line in the presence of 0.1 nM 17-beta-estradiol (AID 1259244); note: nearly all actives have a fitted effect of over 50% in size
Outline: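 Compounds were tested against 0.1 nM (final) 17beta-estradiol in VM7Luc4E2 cells, which express full-length ER-alpha and an ERE-luciferase reporter; luminescence was recorded following 22 h exposure.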

[4] = qHTS assay to identify small molecule HDAC inhibitors (AID 1259364); note: potency is the fitted concentration of half-maximal effect;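 note: wild-type HCT-116 cells with endogenous class I/II HDAC activity; nearly all actives have a fitted effect of over 45% in size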
Outline: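 Screening used wild-type human colon HCT-116 cells incubated overnight, dosed with compounds for 2 hours, and assayed with a homogeneous luminogenic HDAC I/II reagent for 30 minutes at room temperature.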

[5] = qHTS assay to identify small molecule HDAC inhibitors - cell viability counter screen (AID 1259365); note: series mostly up to about 92 µM; nearly all actives have a fitted effect of over 50% in size
Outline: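 After overnight seeding at 1,500 cells per well, wild-type HCT-116 cultures took up compounds in DMSO for 2hr at 37 C. Viable cell content came from luminescence with CellTiter-Glo.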

[6] = qHTS assay to identify small molecule agonists of the sonic hedgehog signaling (Shh) pathway - cell viability counter screen (AID 1259366); note: nearly all actives have a fitted effect of over 50% in size
Outline: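 Same-well cytotoxicity read. Gli1-Luc reporter 3T3 cells; compounds 24hr, 37C/5% CO2; CellTiter-Fluor fluorescence.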

[7] = qHTS assay to identify small molecule antagonists of the sonic hedgehog signaling (Shh) pathway - cell viability counter screen (AID 1259367); note: nearly all actives have a fitted effect of over 55% in size
Outline: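 Tox21 library chemicals were tested on a Gli1-Luc NIH/3T3 clone (2,000 cells/well) stimulated by conditioned medium; viability was quantified as fluorescence from CellTiter-Fluor reagent added at 23 hr.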

[8] = qHTS assay to identify small molecule agonists of the sonic hedgehog signaling (Shh) pathway (AID 1259368; calls by dose curve;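 note: NIH/3T3-derived 3T3Gli1-Luc cells carrying a stable Gli1-driven firefly luciferase reporter; series mostly up to about 92 µM; nearly all actives have a fitted effect of over 15% in size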)
Outline: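 Hedgehog pathway agonism scored by increased firefly luciferase luminescence in 3T3Gli1-Luc cells treated 24 hr at 37 C; detection used a 30 min room-temperature reagent incubation.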

[9] = qHTS assay to identify small molecule antagonists of the sonic hedgehog signaling (Shh) pathway (AID 1259369; calls by dose curve; note: nearly all actives have a fitted effect of over 45% in size; note: potency is the fitted concentration of half-maximal effect)
Outline: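 NIH/3T3 stable Gli1-Luc clone, 2,000 cells/well, 4hr settle; cpd + conditioned medium 24hr; Luc reagent 30min RT; luminescence.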

[10] = qHTS assay to identify small molecule agonists of the androgen receptor (AR) signaling pathway in the presence of an antagonist - cell viability counter screen (AID 1259379);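 note: MDA-kb2 human breast cancer cells carrying an MMTV luciferase reporter; series mostly up to about 92 µM; nearly all actives have a fitted effect of over 25% in size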
Outline: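 MDA-kb2 viability measured by CellTiter-Fluor fluorescence in the same wells as the luciferase signal; nilutamide 3.0uM final; 15-point compound titration; 16 hr at 37C.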

[11] = qHTS assay to identify small molecule agonists of the estrogen receptor beta (ER-beta) signaling pathway - cell viability counter screen (AID 1259380); note: nearly all actives have a fitted effect of over 30% in size; note: potency is the fitted concentration of half-maximal effect
Outline: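 Measured: luminescence from CellTiter-Glo after 30 min at room temperature, added to wells already read for the LiveBLAzer FRET reporter (2 hr substrate); ER-beta-UAS-bla HEK293T cells had 16 hr compound treatment at 37C, 5% CO2.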

[12] = qHTS assay to identify small molecule antagonists of the estrogen receptor beta (ER-beta) signaling pathway - cell viability counter screen (AID 1259382); note: series mostly up to about 92 µM; nearly all actives have a fitted effect of over 55% in size
Outline: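 Readout: luminescence, CellTiter-Glo, same wells as bla assay. System: ER-beta-UAS-bla GripTite HEK293T, 2% charcoal-stripped FBS. Exposure: compounds plus 1nM 17-beta-estradiol, 16 hr, 37C.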

[13] = molecular target: Estrogen receptor (Homo sapiens) (UniProt P03372); experiment: qHTS assay to identify small molecule agonists of the estrogen receptor alpha (ER-alpha) signaling pathway in the presence of an antagonist (AID 1259383; calls by dose curve; note: nearly all actives have a fitted effect of over 15% in size; note: potency is the fitted concentration of half-maximal effect; for activation: top concentration of the series differs between compounds)
Outline: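 Quantitative HTS confirmation: compounds titrated at 15 concentrations onto estrogen-deprived VM7Luc4E2 cells carrying a four-ERE luciferase construct, with ICI-182,780 present at 10.0nM final. Signal is luminescence after 22hr exposure.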

[14] = molecular target: Thyrotropin receptor (Homo sapiens) (UniProt P16473); experiment: qHTS assay to identify small molecule antagonists of the thyroid stimulating hormone receptor (TSHR) signaling pathway (AID 1259385; calls by dose curve; note: nearly all actives have a fitted effect of over 20% in size)
Outline: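 TSHR-HEK293 cells (800/well) plated 18 h, then compounds with Ro20-1724 and TSH at 1.5 ng/mL final, 30 min at room temperature. cAMP quantified by HTRF (cAMP-d2/anti-cAMP-cryptate, 1 h); 15 concentrations in triplicate.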

[15] = molecular target: Estrogen receptor beta (Homo sapiens) (UniProt Q92731); experiment: qHTS assay to identify small molecule antagonists of the estrogen receptor beta (ER-beta) signaling pathway (AID 1259378; active = well fitted inhibition curve with a large enough effect in the signal ratio in the repeat runs, not every such curve was filed as active; the % refers to the signal ratio)
Outline: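 ER-beta-UAS-bla HEK293T cells in 2% charcoal-stripped FBS medium treated with compound plus 1nM final 17-beta-estradiol for 16 hr at 37C. Beta-lactamase reporter read by FRET substrate fluorescence after 2 hours at room temperature.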

[16] = qHTS assay to identify small molecule agonists or antagonists of the thyroid stimulating hormone receptor (TSHR) signaling pathway - wild type cell line counter screen (AID 1259384; calls by dose curve)
Outline: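 Wild-type Hek293 cells, 800/well, 18 h at 37C, then compound with Ro20-1724 for 30 min RT. cAMP by HTRF (cAMP-d2/anti-cAMP cryptate), 1 h RT, fluorescence read. 15 concentrations, triplicates.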

[17] = molecular target: Estrogen receptor beta (Homo sapiens) (UniProt Q92731); experiment: qHTS assay to identify small molecule agonists of the estrogen receptor beta (ER-beta) signaling pathway (AID 1259377; active = well fitted activation curve with a large enough effect in the signal ratio in the repeat runs, not every such curve was filed as active; the % refers to the signal ratio)
Outline: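 Read-out: beta-lactamase FRET fluorescence. Cell line: ER-beta-UAS-bla HEK293T in 2% charcoal-stripped FBS. Exposure: 16 hr at 37C. Substrate step: 2 h at room temperature.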

Measured: Potency

Estrogen receptor (Homo sapiens), sequence (P03372 whole entry, looked up): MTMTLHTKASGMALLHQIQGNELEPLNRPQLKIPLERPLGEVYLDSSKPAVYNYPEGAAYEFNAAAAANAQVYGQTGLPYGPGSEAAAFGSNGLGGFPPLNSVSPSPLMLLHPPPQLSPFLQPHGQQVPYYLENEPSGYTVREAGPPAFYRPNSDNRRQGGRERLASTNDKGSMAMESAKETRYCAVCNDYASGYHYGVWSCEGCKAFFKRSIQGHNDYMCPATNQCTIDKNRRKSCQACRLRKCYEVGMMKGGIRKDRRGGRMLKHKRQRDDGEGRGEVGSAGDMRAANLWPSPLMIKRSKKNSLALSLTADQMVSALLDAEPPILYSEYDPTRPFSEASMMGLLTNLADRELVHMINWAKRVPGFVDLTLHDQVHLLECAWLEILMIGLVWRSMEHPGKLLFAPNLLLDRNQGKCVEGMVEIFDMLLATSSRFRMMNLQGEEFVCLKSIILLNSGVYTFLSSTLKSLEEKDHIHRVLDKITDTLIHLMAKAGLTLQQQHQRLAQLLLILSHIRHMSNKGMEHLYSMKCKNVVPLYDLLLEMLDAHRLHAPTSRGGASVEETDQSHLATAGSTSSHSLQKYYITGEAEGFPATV
Estrogen receptor beta (Homo sapiens), sequence (Q92731 whole entry, looked up): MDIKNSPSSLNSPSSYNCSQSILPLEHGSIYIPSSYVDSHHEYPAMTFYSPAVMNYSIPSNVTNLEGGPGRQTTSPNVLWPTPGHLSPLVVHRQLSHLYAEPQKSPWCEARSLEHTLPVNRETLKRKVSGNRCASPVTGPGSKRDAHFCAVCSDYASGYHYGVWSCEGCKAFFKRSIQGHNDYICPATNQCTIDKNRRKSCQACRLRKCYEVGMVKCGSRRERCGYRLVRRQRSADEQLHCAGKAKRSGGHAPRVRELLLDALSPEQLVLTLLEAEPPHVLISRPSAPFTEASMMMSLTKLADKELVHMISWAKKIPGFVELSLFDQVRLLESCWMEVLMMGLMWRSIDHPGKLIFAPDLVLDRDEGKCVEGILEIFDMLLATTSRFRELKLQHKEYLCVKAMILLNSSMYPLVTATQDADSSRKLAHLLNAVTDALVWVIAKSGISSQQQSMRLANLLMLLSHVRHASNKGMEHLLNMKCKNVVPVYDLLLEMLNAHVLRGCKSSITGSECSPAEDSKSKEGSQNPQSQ
Thyrotropin receptor (Homo sapiens), sequence (P16473 whole entry, looked up): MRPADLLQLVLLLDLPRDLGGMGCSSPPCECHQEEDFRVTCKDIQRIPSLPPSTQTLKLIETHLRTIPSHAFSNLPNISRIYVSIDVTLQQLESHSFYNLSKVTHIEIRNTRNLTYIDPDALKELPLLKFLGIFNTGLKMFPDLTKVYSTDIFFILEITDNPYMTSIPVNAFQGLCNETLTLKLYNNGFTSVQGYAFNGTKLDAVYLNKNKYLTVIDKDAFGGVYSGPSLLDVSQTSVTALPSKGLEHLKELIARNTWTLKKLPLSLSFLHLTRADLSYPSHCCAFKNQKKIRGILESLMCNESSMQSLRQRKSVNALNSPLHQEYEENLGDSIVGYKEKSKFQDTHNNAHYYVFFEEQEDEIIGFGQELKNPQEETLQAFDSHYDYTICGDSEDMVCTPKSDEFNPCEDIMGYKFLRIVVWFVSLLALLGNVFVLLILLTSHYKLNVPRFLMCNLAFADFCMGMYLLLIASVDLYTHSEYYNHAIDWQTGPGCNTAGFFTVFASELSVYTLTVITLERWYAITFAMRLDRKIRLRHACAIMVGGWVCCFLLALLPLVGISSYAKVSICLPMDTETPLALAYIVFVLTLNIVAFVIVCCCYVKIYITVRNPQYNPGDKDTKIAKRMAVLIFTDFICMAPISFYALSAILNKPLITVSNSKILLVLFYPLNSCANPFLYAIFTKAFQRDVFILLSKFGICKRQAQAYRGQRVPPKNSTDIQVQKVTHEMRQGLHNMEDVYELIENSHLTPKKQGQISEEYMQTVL

OCCNCCO
inactive: [1] | [2] | [3] | [4] | [5] | [6] | [7] | [8] | [9] | [10] | [11] | [12] | [13] | [14]

C1COCCN1
inactive: [1] | [2] | [3] | [4] | [5] | [6] | [8] | [9] | [15] | [10] | [11] | [12] | [13] | [16] | [14]

Brc1nc2ccccc2s1
inactive: [1] | [2] | [3] | [4] | [5] | [6] | [7] | [8] | [9] | [15] | [10] | [11] | [12] | [13] | [16] | [14]

Oc1c(Cl)ccc(Cl)c1Cl
inactive: [1] | [2] | [3] | [4] | [5] | [6] | [7] | [8] | [9] | [10] | [12] | [13]

CCCCCC1C(=O)CCC1CC(=O)OC (centres undefined)
inactive: [1] | [2] | [3] | [4] | [5] | [6] | [7] | [8] | [9] | [10] | [11] | [12] | [13] | [14]

CC(C)(C)c1cccc(C(C)(C)C)c1O
inactive: [1] | [2] | [3] | [4] | [5] | [6] | [7] | [8] | [10] | [11] | [12] | [13] | [16] | [14]

C=CCNCC=C
inactive: [1] | [2] | [3] | [4] | [5] | [6] | [7] | [8] | [9] | [10] | [11] | [12] | [13]

COC(=O)c1ccc(C)cc1
inactive: [1] | [2] | [3] | [4] | [5] | [6] | [7] | [8] | [9] | [10] | [11] | [12] | [13] | [14]

CCCN1C=CN(C)C1
inactive: [1] | [2] | [3] | [4] | [5] | [6] | [7] | [8] | [9] | [10] | [11] | [12] | [13] | [16] | [14]

CCOC(=O)C(C)Oc1ccc(Oc2cnc3cc(Cl)ccc3n2)cc1 (centres undefined)
inactive: [1] | [2] | [3] | [4] | [5] | [6] | [7] | [8] | [9] | [10] | [11] | [12] | [13] | [16] | [14]

COc1ccc(-c2coc3cc(O)cc(O)c3c2=O)cc1
17.4 µM (active) and inactive: [9]
inactive: [1] | [3] | [5] | [6] | [7] | [8] | [10] | [12] | [16] | [14]
active: [4] 21.9 µM and 17.2 µM | [11] 38.6 µM | [13] 21.9 µM and 9.69 µM
54.9 µM (active) and inactive: [2]

CCO[Si](CCCNC(N)=O)(OCC)OCC
inactive: [1] | [2] | [3] | [4] | [5] | [6] | [7] | [8] | [9] | [15] | [10] | [11] | [12] | [13] | [16] | [14]

Cc1ccc(C(C)(C)C)c(O)c1
inactive: [1] | [2] | [3] | [4] | [5] | [8] | [9] | [17] | [15] | [10] | [12] | [13] | [16] | [14]

Cc1ccc(C(C)(C)C)cc1
inactive: [1] | [2] | [3] | [4] | [5] | [6] | [7] | [8] | [9] | [10] | [11] | [12] | [13] | [16] | [14]

c1ccc2ncccc2c1
inactive: [1] | [2] | [3] | [4] | [5] | [6] | [8] | [9] | [10] | [11] | [12] | [13] | [16] | [14]

CCCCCC=O
inactive: [1] | [2] | [3] | [4] | [5] | [6] | [7] | [8] | [9] | [10] | [11] | [12] | [13] | [16] | [14]

c1ccc2c(c1)ccc1cc3c(ccc4ccccc43)cc12
active: [4] 12.1 µM and 15.2 µM
inactive: [1] | [2] | [3] | [5] | [6] | [7] | [8] | [9] | [10] | [11] | [12] | [13]
